# Bioassay records: PubChem, National Center for Advancing Translational Sciences (NCATS)
# In the library only some 18% were active in any assay of this set; here they are far more common.
# IL1B secr inh: inhibitors of inflammasome signaling (IL-1 beta secretion); activity change, % at 57.5 µM; THP-1 LPS/ATP IL-1B secretion, AlphaLISA, 16 h; stronger effect = lower value; actives 4.7% (n = 360,000); in the data active means activity change below about -50%; inconclusive means mostly about -30% to -49%
#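 Secreted IL-1B measured by AlphaLISA bead assay after 16 h compound exposure of THP-1 cells; compounds (final up to 57.5 uM) added 1 h before LPS (250 ng/mL) and ATP (1.25 mM) stimulation; lower signal means less secretion.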
# CtBP-E1A blk: CtBP/E1A binding inhibition. AlphaScreen GST-E1A/His-CtBP binding, 1536-well; stronger effect = lower value. activity change, % (no concentration beside the values). actives 0.49% (n = 340,000); in the data active means activity change below about -65%; inconclusive means mostly about -30% to -63%
#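 GST-E1A and His-tagged CtBP (125 nM each as 5X stock) were preincubated with pin-transferred compound for 2 h at 37 °C in the dark, then glutathione donor and nickel acceptor beads were added for 1 h before AlphaScreen reading.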
# TDP1 cell noCPT: qHTS for Inhibitors of human tyrosyl-DNA phosphodiesterase 1 (TDP1): qHTS in cells in absence of CPT | DT40 Tdp1-/- hTDP1 cells, no CPT, ATP luminescence, 48 h | Potency, µM (titrated, usually from 46.2 µM), for the others: top-dose activity change, negative = growth inhibition, usual class: inhibitors | actives 15% (n = 420,000); further: potency means the concentration at half of the fitted maximal effect; nearly all actives have a fitted effect of over 55% in size
#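 Luminescent ATP content (CellTiter-Glo) served as the growth readout. Knockout chicken DT40 cells expressing human TDP1 were exposed to compounds without camptothecin for a minimum 48 hr at 37 °C.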
# Six1-Eya2 inh: inhibitors of human Six1/Eya2 interaction | Q15475+O00167 | AlphaScreen GST-Six1/His-Eya2 binding, biochemical; stronger effect = lower value | activity change, % (no concentration beside the values) | actives 0.56% (n = 360,000); in the data active means activity change below about -65%; inconclusive means mostly about -30% to -63%
#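 AlphaScreen with GST-Six1 and His-Eya2 (5X mix: 250 nM and 500 nM), glutathione donor and nickel acceptor beads; buffer 50 mM Tris pH 8.0, 300 mM NaCl, 1 mM TCEP; 1 h at 37 C in the dark.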
# TDP1 block: blocks human tyrosyl-DNA phosphodiesterase 1 | actives 0.28% (n = 350,000) | Potency, µM (titrated, usually from 130 µM), for inactives: at the top dose activity change, negative = inhibition, hits mostly inhibitors | recombinant TDP1, AlphaScreen DNA substrate cleavage | AID 485290 | Q9NUW8; further: potency means the concentration at half of the fitted maximal effect; nearly all actives have a fitted effect of over 40% in size
# Target sequence (Q9NUW8 whole entry, looked up): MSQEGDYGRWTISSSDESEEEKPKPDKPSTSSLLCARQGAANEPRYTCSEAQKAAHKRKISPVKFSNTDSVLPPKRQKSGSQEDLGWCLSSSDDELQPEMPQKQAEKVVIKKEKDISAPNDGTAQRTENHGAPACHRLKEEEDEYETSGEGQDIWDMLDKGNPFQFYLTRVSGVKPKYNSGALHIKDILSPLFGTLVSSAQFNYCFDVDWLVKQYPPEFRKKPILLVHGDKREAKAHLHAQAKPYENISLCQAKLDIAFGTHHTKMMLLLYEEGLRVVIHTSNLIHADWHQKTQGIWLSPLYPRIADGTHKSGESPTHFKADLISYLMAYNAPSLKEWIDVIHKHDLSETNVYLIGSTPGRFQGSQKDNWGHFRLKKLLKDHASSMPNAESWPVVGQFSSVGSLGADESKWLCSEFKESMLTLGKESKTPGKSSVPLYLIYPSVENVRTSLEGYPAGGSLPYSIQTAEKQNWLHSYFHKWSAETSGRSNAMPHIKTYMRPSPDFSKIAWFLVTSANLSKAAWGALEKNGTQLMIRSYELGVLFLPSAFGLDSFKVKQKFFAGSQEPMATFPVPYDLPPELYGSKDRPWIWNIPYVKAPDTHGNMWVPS
#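 Here, a 5' biotin and 3' phosphotyrosine-FITC DNA oligonucleotide reports Tdp1 activity: intact substrate bridges AlphaScreen beads, while cleavage leaves a 3' phosphate and drops signal. All incubations at room temperature.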
# DT40 TDP1 CPT: DT40-hTDP1 cell growth loss with CPT | chicken DT40 Tdp1-/-;hTDP1 cells + 20 nM CPT, ATP luminescence, 48 h | AID 686979 | Potency, µM (highest dose often 46.2 µM), for the others: at the highest dose activity change, negative = growth inhibition, actives largely listed as inhibitors | actives 12% (n = 420,000); further: potency means the concentration at half of the fitted maximal effect; nearly all actives have a fitted effect of over 55% in size
#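 Chicken DT40 Tdp1-/- cells complemented with human TDP1, 400 cells/well, exposed to compounds plus 20 nM camptothecin for at least 48 h at 37 C; viability read as ATP content by CellTiter-Glo luminescence.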
# The depositor's hits bear a star; ? = inconclusive; · = no result given; [ ] = another dose, or the depositor's remark. Unless noted, the call rests on the fitted dose curve; in most records, active means well fitted curve in the direction sought with a large enough effect; inconclusive means small, poorly fitted or top-dose-only effect, or another doubt; inactive means no such curve, though single readings can be large; an effect the other way counts as inactive or inconclusive. On the % scale 0 is the no-effect control and ±100 the full control effect.
SMILES,IL1B secr inh,CtBP-E1A blk,TDP1 cell noCPT,Six1-Eya2 inh,TDP1 block,DT40 TDP1 CPT
COc1ccc(OCC(O)CN2CCC(CN3C(=O)c4cccc5cccc(c45)C3=O)CC2)cc1 (configuration not stated),·,?,21µM*,-27,3%,13µM*
Cc1ccc(-c2ccc(S(=O)(=O)NCC3CCCO3)cc2)cc1 (configuration not stated),22,·,?,2,-5%,?
CCCCSc1nnc(CCCCCNC(=O)OC(C)(C)C)o1,21,-6,?,11,1%,?
CC(C)C[C@H](NC(=O)c1nc[nH]c1C(=O)NC1CCN(C(=O)OC(C)(C)C)CC1)C(=O)OCc1ccccc1,-79*,-12,?,-10,9%,?
Cc1ccc(CNC(=O)C(=O)NCC(c2cccs2)S(=O)(=O)c2ccc(C)cc2)cc1 (configuration not stated),·,·,?,·,5%,?
Cc1ccc(S(=O)(=O)Nc2nc3n(n2)C(c2ccc(F)cc2)C=C(c2ccccc2)N3)cc1 (configuration not stated),·,·,?,·,3%,?
c1coc(CNc2ncnc3sc4c(c23)CCCCC4)c1,-3,5,?,0,6%,?
O=C(c1cnccn1)N1CCC2(CC1)CN(c1ccccc1)C2,·,·,-9%,·,·,0%
CC1(C)CC[C@]2(C(=O)O)CC[C@]3(C)C(=CC[C@@H]4[C@@]5(C)CC[C@H](O)C(C)(C)[C@@H]5CC[C@]43C)[C@@H]2C1,26,2,23µM*,-5,-1%,?
COc1ccc(N(C)S(=O)(=O)c2cccc(C(=O)N3CCN(S(=O)(=O)c4ccc(C)cc4)CC3)c2)cc1,-15,-4,?,0,5%,26µM*
Cc1cc(C)cc(N(CCC#N)C(=O)CSC2=Nc3ccccc3C3CC=NN23)c1 (configuration not stated),-91*,-3,?,-4,0%,21µM*
CC(C)(C)NC(=O)NC(=O)Cn1cc(C(F)(F)F)ccc1=O,-1,7,-5%,-3,5%,-13%
Cc1ccccc1OCC(=O)Nc1c(C)ccc2nsnc12,·,·,?,·,7%,?
CCCCn1nnnc1C(c1ccccc1)N1CCN(c2ccc(C(F)(F)F)cc2[N+](=O)[O-])CC1 (configuration not stated),-12,-24,18µM*,-23,·,?
COc1ccc(C(=O)NC(=S)Nc2cccc(S(=O)(=O)N3CCOCC3)c2)cc1,-4,-11,7.3µM*,2,4%,5.8µM*
Cc1cc(OCCn2c(C3CC(=O)N(Cc4ccc(F)cc4)C3)nc3ccccc32)ccc1Cl (configuration not stated),·,·,26µM*,·,6%,?
CC(C)COc1ccc(Nc2ncnc3ccc(Br)cc23)cc1,·,·,?,·,·,12µM*
COc1ccc2cc(C(=O)/C=C/c3cc(OC)c(OC)c(OC)c3)ccc2c1,-62*,-1,21µM*,-11,10%,26µM*
CCCCCn1c(=O)[nH]c2cc(C(=O)N3CCN(c4cccc(C)c4)C(C)C3)ccc2c1=O (configuration not stated),·,·,9.2µM*,·,0%,21µM*
CCc1cccc(CC)c1NC(=O)c1ccc(-c2cc(Cl)ccc2Cl)o1,35,6,?,-2,·,?
COC(=O)N/N=C(\C)c1ccc2ccccc2c1OC(F)F,5,·,?,4,5%,?
O=C(Nc1ccc(F)c(F)c1)c1ccc(F)c(S(=O)(=O)N2CCC3(CC2)OCCO3)c1,-60*,-1,13µM*,-2,-32%,16µM*
O=C(NCCc1ccccc1)c1ccc2c(c1)N(Cc1ccccc1)C(=O)CS2=O (configuration not stated),-7,0,?,0,5%,?
CC(C)c1ccc(-c2noc(SCC(=O)N3CCN(c4ccccc4F)CC3)n2)cc1,·,·,21µM*,·,3%,23µM*
CC(NC(=O)Cc1ccc(S(=O)(=O)N2CCOCC2)s1)c1ccc(Cl)cc1Cl (configuration not stated),4,9,?,-10,·,?
SMILES,IL1B secr inh,CtBP-E1A blk,TDP1 cell noCPT,Six1-Eya2 inh,TDP1 block,DT40 TDP1 CPT
COc1cc(O)ccc1-c1nc2cc(C)ccn2c1Nc1ccccc1C,·,·,26µM*,·,5%,13µM*
Cn1c2ccc(F)cc2c2nnc(SCCN3CCCCC3)nc21,-60*,·,16µM*,-14,5%,?
CN(C)/C=C/C(=O)/C=C/c1cn(-c2ncc(C(F)(F)F)cc2Cl)c2ccccc12,-8,0,?,-10,3%,?
COc1cc(-c2oc3ccc(C)cc3c(=O)c2O)cc(OC)c1OC,·,·,?,·,-5%,5.8µM*
CCCCn1nnnc1C(c1ccccc1)N1CCN(c2ncccc2C(F)(F)F)CC1 (configuration not stated),-51*,2,18µM*,9,·,?
C=CCN(C(=O)CCC(=O)Nc1cc(C)on1)C(C(=O)NC1CCCC1)c1ccc(CC)cc1 (configuration not stated),-9,5,15µM*,1,2%,?
CC(=O)Cc1cc(O)c2ccccc2c1OC(=O)c1ccc(Br)cc1,0,1,21µM*,-12,7%,21µM*
O=S(=O)(c1ccccc1F)N1CCN(c2nc(-c3cccnc3)nc3ccccc23)CC1,4,·,21µM*,-18,3%,?
CCOC(=O)/C(C#N)=C1\Nc2ccccc2N=C1N(CC(C)C)CC(C)C,-59*,-1,18µM*,-5,-2%,?
COc1cccc(C(=O)C2CCCN(CC3=Cc4cc(OC)ccc4OC3)C2)c1 (configuration not stated),-89*,-18,-24%,?,·,?
O=C(CCc1ccc(S(=O)(=O)N2CCOCC2)cc1)Nc1ccccc1F,2,·,-29%,1,1%,-5%
CCOC(=O)c1ccc(NC(=O)Nc2ccc(OC)c(OC)c2)cc1,39,-11,?,-13,6%,?
Cc1ccc(NC(=O)c2nc(S(=O)(=O)Cc3ccccc3C)ncc2Cl)cc1C,-100*,0,1.6µM*,-10,0%,1.5µM*
O=C(C[n+]1cccc(Br)c1)c1ccc2ccccc2c1,·,·,-99%,·,·,-107%
